# From PubChem BioAssay (NCATS)
# Inconclusive results are not listed. Unmarked numbers belong to inactive results. Calls of active or inactive are those of the source. Calls come from the whole dose curve; as a rule, active = well fitted inhibition curve with a large enough effect; inconclusive = small, poorly fitted or top-dose-only effect; inactive = flat fitted curve, though single readings scatter.
# Experiment: P-glycoprotein substrates identified in KB-8-5-11 adenocarcinoma cell line, qHTS therapeutic library screen (AID 1346987); note: nearly all actives have a fitted effect of over 65% in size
# Conditions: KB-8-5-11 (P-gp overexpressing) viability, CellTiter-Glo, 72 h; series mostly up to 44.5 µM; activity change, negative = cytotoxicity: at the top concentration
# Outline: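 KB-8-5-11, a colchicine-selected P-gp-overexpressing KB-3-1 subline, was grown without colchicine for the assay. Cells were seeded at 500 cells/well, dosed in concentration-response and incubated 72 h at 37 degree C, 5% CO2. Viability was read by CellTiter-Glo luminescence.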
# % is set by controls: 0 for no effect and ±100 for the full control effect.
Structure (SMILES),"activity change, negative = cytotoxicity",outcome,Potency
COc1cc2c(cc1OC)CN(C(=O)[C@@H](NCc1ccncc1)C(C)(C)C)CC2,0.391%,–,–
C=C1CCC2C(C)(C)CC(=O)CC2(C)C1CCC(C)CCOC(C)=O (centres undefined),0.616%,–,–
O=C(O)C[C@@H](NC(=O)c1cc(-c2ccc(-c3ccncc3)cc2)cs1)c1ccccc1,0.138%,–,–
OC[C@H]1O[C@@H](Oc2cc(O)cc(-c3cc4ccc(O)cc4o3)c2)[C@H](O)[C@@H](O)[C@@H]1O,–,inactive [at 17.3 µM],–
CCNC(=O)[C@@H]1CCCN1C(=O)[C@H](CCCN=C(N)N)NC(=O)[C@H](CC(C)C)NC(=O)[C@@H](C)NC(=O)[C@H](Cc1ccc(O)cc1)NC(=O)[C@H](CO)NC(=O)[C@H](Cc1c[nH]c2ccccc12)NC(=O)[C@H](Cc1cnc[nH]1)NC(=O)[C@@H]1CCC(=O)N1,9.39% [at 17.3 µM],–,–
O=C(CCCCc1ccc2ccccc2c1)C(F)(F)F,1.14% [at 93.4 µM],–,–
CC(=O)c1c(O)cc2c(c1C)C(=O)CC(O)C2 (centres undefined),–,inactive,–
C=C1CCC2C(OC(=O)C2(O)COC(C)=O)C2C(=C)C(O)CC12 (centres undefined),–,inactive,–
CCOC(=O)Nc1nc2ccccc2[nH]1,0.805%,–,–
C[C@@H]1O[C@@H](O[C@H]2[C@H](O[C@H]3CO[C@@H](O[C@H]4CC[C@@]5(C)C(CC[C@]6(C)C5CC[C@]57OC[C@@]8(CC[C@](C)(CO)CC85)[C@H](O)C[C@]76C)C4(C)C)[C@H](O[C@@H]4O[C@H](CO)[C@@H](O)[C@H](O)[C@H]4O)[C@H]3O)O[C@H](CO)[C@@H](O)[C@@H]2O)[C@H](O)[C@H](O)[C@H]1O (some centres undefined),8.31% [at 9.29 µM],–,–
COC(=O)[C@@]1(O)C=CC[C@@H]2[C@@]3(C)C[C@@H](c4ccoc4)OC(=O)[C@H]3CC[C@]21C,–,inactive,–
COc1cc(/C=C/CO)ccc1O[C@@H]1O[C@H](CO)[C@@H](O)[C@H](O)[C@H]1O,9.81%,–,–
OC[C@H]1O[C@@H](Oc2ccc(O)c3cccc(O)c23)[C@H](O)[C@@H](O)[C@@H]1O,2.55%,–,–
NS(=O)(=O)NCCNc1nonc1C(=Nc1ccc(F)c(Br)c1)NO,–,–,inactive
